Shown are actives, neighbours in structure and some others; about 12% of the full set was active somewhere.
Sfp PPTase inh: qHTS Assay for Inhibitors of Bacillus subtilis Sfp phosphopantetheinyl transferase (PPTase); Potency, µM, without a hit: largest response in the series, negative = inhibition, actives largely listed as inhibitors; Biochemical Sfp PPTase activity, qHTS; AID 1490, 2009; hit rate 3.5% among 310,000; 4'-phosphopantetheinyl transferase ffp (Bacillus subtilis), Q9F4F7;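 also: the enzyme is Sfp with the accession as filed and its product quenches rhodamine fluorescence; 0% = enzyme reaction without inhibitor and -100% = no enzyme wells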
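Reaction rates are the 30-min fluorescence difference (ex 525, em 598 nm) in wells containing 15 nM Sfp, 5 uM rhodamine-CoA and 12.5 uM BHQ-2-YbbR at pH 7.6 with 10 mM MgCl2.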
G9a block: qHTS Assay for Inhibitors of Histone Lysine Methyltransferase G9a; Histone-lysine N-methyltransferase EHMT2 (Homo sapiens), Q96KQ7; G9a H3K9 monomethylation, AlphaScreen, 2 h; Potency, µM (series often up to 102 µM), inactives show top-dose activity, negative = inhibition, usual class: inhibitors; hit rate 8.8% among 350,000; AID 504332, 2011; also: % is scaled to controls: 0 for no effect and ±100 for the full control effect; nearly all actives have a fitted effect of over 75% in size
Target sequence (Q96KQ7 913-1193 limits assumed): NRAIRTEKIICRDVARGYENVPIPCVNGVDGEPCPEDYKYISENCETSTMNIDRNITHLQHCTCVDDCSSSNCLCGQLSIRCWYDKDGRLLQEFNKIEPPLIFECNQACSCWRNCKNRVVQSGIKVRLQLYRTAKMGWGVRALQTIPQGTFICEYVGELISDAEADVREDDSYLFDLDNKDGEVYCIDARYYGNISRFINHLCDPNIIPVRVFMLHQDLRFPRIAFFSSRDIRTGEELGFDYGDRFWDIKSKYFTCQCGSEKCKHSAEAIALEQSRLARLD
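Methyltransferase reactions run at room temperature for 2 h (20 nM enzyme, 500 nM biotin-H3K9 peptide, 20 uM SAM) after a 15 min compound preincubation; product detected by AlphaScreen beads and anti-H3K9me1 antibody.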
HP1b binding inh: HTS for Inhibitors of HP1-beta Chromodomain Interactions with Methylated Histone Tails. AlphaScreen HP1-beta / biotin-H3K9me3 peptide binding. Potency, µM (doses to about 114 µM), inactives show top-dose activity change, negative = inhibition, hits mostly inhibitors. hit rate 0.56% among 390,000. AID 540317, 2011; also: nearly all actives have a fitted effect of over 70% in size
Target sequence (P83916 whole entry, looked up): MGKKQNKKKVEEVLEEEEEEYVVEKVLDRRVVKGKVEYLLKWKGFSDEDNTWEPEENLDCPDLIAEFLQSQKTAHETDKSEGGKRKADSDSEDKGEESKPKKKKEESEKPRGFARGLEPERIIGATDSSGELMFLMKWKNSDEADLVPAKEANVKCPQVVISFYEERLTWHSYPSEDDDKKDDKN
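HP1-beta protein (50 nM final) preincubated 30 min at room temperature with biotinylated H3(1-18)K9me3 peptide (50 nM) in PBS pH 7.4, 0.01% Tween-20, then compound added for 30 min. AlphaScreen streptavidin donor/nickel chelate acceptor beads (10 ug/mL final), 30 min dark, luminescence read.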
L3MBTL1 block: qHTS Assay for the Inhibitors of L3MBTL1. Lethal(3)malignant brain tumor-like protein 1 (Homo sapiens), Q9Y468. AlphaScreen L3MBTL1–H3K9me1 peptide binding. Potency, µM (titrated, usually from 57.1 µM), for inactives: at the highest dose activity, negative = inhibition, most hits filed as inhibitors. hit rate 0.66% among 230,000. AID 485360, 2010; also: % is scaled to controls: 0 for no effect and ±100 for the full control effect; nearly all actives have a fitted effect of over 60% in size
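AlphaScreen assay: L3MBTL1 (50 nM final) was preincubated 30 min at room temperature with biotinylated H3(1-15)K9me1 peptide (75 nM final), then 30 min with library compounds; streptavidin donor and nickel chelate acceptor beads (10 ug/mL final) added, 30 min dark.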
JMJD2A Tudor inh: qHTS Assay for Inhibitors of JMJD2A-Tudor Domain; Lysine-specific demethylase 4A (Homo sapiens), O75164; AlphaScreen JMJD2A-Tudor / H3K4me3 peptide binding; Potency, µM (titrated, usually from 114 µM), inactives show top-dose activity change, negative = inhibition, hits mostly inhibitors; hit rate 4.4% among 390,000; AID 504339, 2011; also: % is scaled to controls: 0 for no effect and ±100 for the full control effect; nearly all actives have a fitted effect of over 50% in size
BAZ2B block: qHTS Assay for Inhibitors of BAZ2B | hit rate 4.4% among 360,000 | Potency, µM (highest dose often 114 µM), inactives show top-dose activity change, negative = inhibition, usual class: inhibitors | Bromodomain adjacent to zinc finger domain protein 2B (Homo sapiens), Q9UIF8 | AlphaScreen BAZ2B-H3K14Ac peptide displacement; also: % is scaled to controls: 0 for no effect and ±100 for the full control effect; nearly all actives have a fitted effect of over 60% in size
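AlphaScreen luminescence quantifies BAZ2B engagement of H3K14Ac peptide; the protein and biotinylated peptide are both at 50 nM final, buffer PBS pH 7.4 with 0.01% Tween-20, all steps at room temperature.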
The depositor's hits bear a star; u = inconclusive; x = no result given; ! = a repeat was not active; [ ] = remark or other dose. Calls follow the shape of the dose curve; as a rule, active = well fitted curve in the direction sought with a large enough effect; inconclusive = small, poorly fitted or top-dose-only effect, or another doubt; inactive = no such curve, though single readings can be large; an effect the other way counts as inactive or inconclusive. Potency is read from the fitted curve at half-maximal effect.

SMILES	Sfp PPTase inh	G9a block	HP1b binding inh	L3MBTL1 block	JMJD2A Tudor inh	BAZ2B block
C=CCN1C(=O)NC(=O)/C(=C/c2c(CCN(C)C(=O)c3ccccc3)cc3c(c2OC)OCO3)C1=O	-6%	u	41%	-4%	-20%	-37%
Cc1ccc(CCNC(=O)Cn2nc(C)c3c(C)n(-c4ccc(C)cc4)nc3c2=O)cc1	x	-2%[59 µM]	43%	x	5%	u
CCN(CC)CCN=Cc1c(O)n(Cc2ccco2)c(=O)[nH]c1=O	-1%	x	-12%	0%	-9%	-5%
CCCN1CCCC2Cc3nc(N)ncc3CC21 (stereo not drawn)	19%	-7%[59 µM]	x	x	x	x
CCCCCCOc1ccc(CN2CCN(C)CC2)cc1	0%	u	-7%	5%	u	-9%
COc1ccc(CCNCc2ccc(C)s2)cc1OC	11%	-28%	5%	4%	-23%	-18%
CN(C(=O)COc1nc2ccccc2s1)c1ccccc1	-5%	x	x	x	x	x
Cc1c(C(=O)c2cccc3ccccc23)c2cccc3c2n1[C@@H](CN1CCOCC1)CO3	7%	u	x	x	x	x
CCN1CCN(Cc2ccccc2C)CC1	7%	3%[12.7 µM]	20%	x	-19%	6%
O=C(N/N=C/c1c(O)n(Cc2ccccc2)c(=O)[nH]c1=O)c1ccncc1	17%	-37%	18%	x	u	50µM*
CCOc1cc(C=C2C(=O)NC(=O)NC2=O)ccc1OS(=O)(=O)c1ccccc1	50µM*	22µM*	11%	x	79µM*	-9%
Cn1c(=O)oc2cc(S(=O)(=O)N3CCCC(C(=O)NCc4ccccc4Cl)C3)ccc21 (stereo not drawn)	x	5%[59 µM]	43%	x	-2%	-1%
C[N+](C)(C)CCCl	12%	x	x	x	x	x
Cc1cc2c(C(C)C)c(O)c(O)c(C=O)c2c(O)c1-c1c(C)cc2c(C(C)C)c(O)c(O)c(C=O)c2c1O	89µM*!	9.5µM*	x	u	x	16µM*
CCN(CC)C(=O)c1ccc2c(c1)C1C(Cl)C(Sc3ccccc3[N+](=O)[O-])CC1C(C(=O)O)N2 (stereo not drawn)	45µM*	7.9µM*	11µM*	14µM*	u	20µM*
CC(O)CN(CCN(CC(C)O)CC(C)O)CC(C)O (stereo not drawn)	79µM*	8%[12.7 µM]	x	x	x	x
CCC(=O)N1N=C(c2c(O)n(C)c(=O)n(C)c2=O)CC1c1ccccc1 (stereo not drawn)	-15%	25µM*	48%	1%	-13%	-16%
Nc1ncnc2c1ncn2[C@@H]1O[C@H](COP(=O)(O)CP(=O)(O)OP(=O)(O)O)[C@@H](O)[C@H]1O	56µM*	13µM*!	x	x	x	x
COCCOC(=O)c1c(N)n(Cc2ccco2)c2nc3ccccc3nc12	56µM*	-29%[59 µM]	44%	-2%	4%	-28%
O=c1[nH]c(=O)n(Cc2ccco2)c(O)c1C=NCCN1CCOCC1	-17%	u	46%	-10%	-9%	6%
COc1ccc(O)c(CN2CCCC(C(=O)c3ccccc3SC)C2)c1 (stereo not drawn)	-5%	x	u	-13%	56µM*	50µM*
O=C(CCCCCn1c(=S)[nH]c2ccccc2c1=O)N1CCC2(CC1)OCCO2	-2%	50µM*	40%	0%	-23%	-7%
c1ccc(CNCCc2c[nH]c3ccccc23)cc1	-3%	4%	12%	-2%	-17%	u
COc1ccccc1C(=O)Nc1ccc2c(c1)CC1(C(=O)N(C)C(=O)N(C)C1=O)C1CCCN21 (stereo not drawn)	-5%	32µM*	8%[57 µM]	x	-31%	-20%
OC1(c2ccc(Cl)cc2)CCN(Cc2c[nH]c3ccccc23)CC1	13%	30%[59 µM]	-16%	x	-34%	x
SMILES	Sfp PPTase inh	G9a block	HP1b binding inh	L3MBTL1 block	JMJD2A Tudor inh	BAZ2B block
CCCCCCN1CCN(c2ccc(Cl)cc2)CC1	-23%	u	u	7%	u	45µM*
CC1=C(C(=O)O)N2C(=O)C(NC(=O)CCCC(=O)O)C2SC1 (stereo not drawn)	-4%	x	13%	10%	-26%	0%
COc1ccc(NP2(=O)OCC(C)(N)CO2)cc1 (stereo not drawn)	x	x	17%	x	-13%	x
Oc1ccc2c3c1O[C@H]1c4oc5ccccc5c4C[C@]4(O)[C@H](C2)N(CC2CC2)CC[C@@]314	-1%	x	x	x	x	x
Cc1cc(C=C2C(=O)NC(=S)NC2=O)c(C)n1C1CCCC1	40µM*	45µM*	25%	-20%	-23%	79µM*
CCN(CC)c1ccc(N=Cc2c(O)n(CCc3ccc(OC)c(OC)c3)c(=O)[nH]c2=O)cc1	u	7.1µM*	4%	-15%	-29%	-3%
Cc1ccc2c(c1)C1(CCN(CCc3nc(-c4ccccc4)oc3C)CC1)OC(=O)N2	-7%	x	x	x	x	x
CCOc1ccccc1NC(=O)CCn1cccc1	18%	u	8%	x	-17%	x
O=[N+]([O-])c1cccc(CN2CCN(Cc3ccc(Br)cc3)CC2)c1	u	3.5µM*	u	-19%	20µM*	20µM*
Cc1ccc(/C=C2\C(=O)NC(=O)N(CCc3ccc(F)cc3)C2=O)s1	-11%	u	31%	x	-2%	-11%
CN[C@@H](Cc1c[nH]c2ccccc12)C(=O)O	-5%	x	x	x	x	x
O=C1NC(=O)N(Cc2ccco2)C(=O)/C1=C/C=C/c1ccco1	-6%	-175%[59 µM]	11µM*	x	35µM*	32µM*
Cc1cccc(N2C(=O)/C(=C/c3ccc(N4CCN(C)CC4)o3)C(=O)NC2=S)c1C	63µM*	45µM*	-32%	-11%	u	-63%
CCOc1ccc(N2C(=O)NC(=O)/C(=C\c3ccc(N4CCCCC4)o3)C2=O)cc1	-7%	45µM*	-4%	8%	-14%	-7%
CN1CC[C@@]2(C)c3cc(O)ccc3N(C)[C@@H]12	-5%	x	u	x	4µM*!	x
O=C1NC(=O)C(=Cc2ccc3c(c2)OCO3)C(=O)N1	50µM*	50µM*	x	2%	x	-14%
CC(=O)OCC1=C(C(=O)O)N2C(=O)[C@@H](N)[C@@H]2SC1	22µM*	0%[5.15 µM]	x	x	x	x
C[N+](C)(C)CC(=O)[O-]	-11%	-7%[2.33 µM]	x	x	x	x
